Test results published in the supplement of paper PMC6089552.
The whole screen tested about 3,200 compounds, of which about 300 (9.4%) showed activity. The sample holds actives, similar compounds and a random draw of the others, so the mix is not that of the screen.

Test system: A673/TR/shEF
Assay: cell viability (LOESS-normalised, relative to median of negative controls) (log2 ratio); higher = more viable cells (less compound effect), active = hit call of the paper (over 3 MAD below the median)
Conditions: treatment time: 72 h
Method in brief: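 For three days, A673/TR/shEF Ewing sarcoma cells in 384-well plates (1,500 per well) were treated with library compounds at two or more concentrations or with DMSO controls, after doxycycline had been added or withheld 24 h beforehand to induce EWS-FLI1 shRNA knockdown. Viability was read by CellTiter-Glo luminescence on an Envision reader. The data were LOESS-corrected per plate, divided by the median of negative controls and log2-transformed.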

[1] = 0.25 µM, library screen: screen1, EWS-FLI1 expression: high (no doxycycline)
[2] = 0.25 µM, library screen: screen1, EWS-FLI1 expression: low (doxycycline-induced shRNA knockdown)
[3] = 2.5 µM, library screen: screen1, EWS-FLI1 expression: high (no doxycycline)
[4] = 2.5 µM, library screen: screen1, EWS-FLI1 expression: low (doxycycline-induced shRNA knockdown)
[5] = 0.25 µM, library screen: screen2, EWS-FLI1 expression: high (no doxycycline)
[6] = 0.25 µM, library screen: screen2, EWS-FLI1 expression: low (doxycycline-induced shRNA knockdown)
[7] = 2.5 µM, library screen: screen2, EWS-FLI1 expression: high (no doxycycline)
[8] = 2.5 µM, library screen: screen2, EWS-FLI1 expression: low (doxycycline-induced shRNA knockdown)
[9] = 0.025 µM, library screen: screen1, EWS-FLI1 expression: high (no doxycycline)
[10] = 0.025 µM, library screen: screen1, EWS-FLI1 expression: low (doxycycline-induced shRNA knockdown)
[11] = 25 µM, library screen: screen1, EWS-FLI1 expression: high (no doxycycline)
[12] = 25 µM, library screen: screen1, EWS-FLI1 expression: low (doxycycline-induced shRNA knockdown)

Measured: cell viability (log2)

COc1ccc(C(=O)c2ccccc2)c(O)c1O
inactive: [1] 0.123 | [2] 0.143 | [3] 0.244 | [4] 0.216

COc1ccc2c(c1)c(CC(=O)Nc1ccc(NC(C)=O)cc1)c(C)n2C(=O)c1ccc(Cl)cc1
inactive: [5] -0.0274 | [6] 0.0874 | [7] 0.0757 | [8] 0.214

CCCN(CCC)CCc1cccc2c1CC(=O)N2
active: [5] -0.0806 | [6] -0.203 | [7] -3.18 | [8] -2.79

CCN1C(=O)/C(=C/c2c(N3CCN(C)CC3)nc3ccccn3c2=O)SC1=S
inactive: [1] 0.0782 | [2] 0.0798 | [3] 0.126 | [4] 0.0777

COc1ccc(-c2nn(-c3ccccc3)cc2C=O)cc1[N+](=O)[O-]
inactive: [1] 0.000395 | [2] 0.0393 | [3] 0.0878 | [4] 0.0816

COc1ccccc1N(C(N)=O)c1nc(-c2cccnc2)nc2ccccc12
inactive: [5] 0.155 | [6] 0.0439 | [7] 0.275 | [8] 0.0633

C=C(c1ccccc1)c1cc(O)c(OC)cc1O
inactive: [1] -0.0139 | [2] -0.00424 | [3] 0.0356 | [4] 0.0603

COc1cc2ncc(-c3ccccc3)nc2cc1OC
active: [11] -0.157
inactive: [9] 0.165 | [10] -0.00441 | [1] 0.202 | [2] 0.0199 | [5] 0.139 | [6] 0.0671 | [3] -0.0715 | [4] 0.188 | [7] 0.212 | [8] 0.201 | [12] 0.175

O=C(Nc1ccccn1)c1cc(-c2ccccc2)nc2ccccc12
inactive: [1] 0.083 | [2] -0.00975 | [3] 0.0888 | [4] -0.0311

Cc1cc2ncc(-c3ccccc3)nc2cc1C
inactive: [9] 0.21 | [10] 0.0761 | [1] 0.265 | [2] 0.0996 | [4] 0.141 | [12] 0.0902
active: [3] -0.0894 | [11] -0.147

CC1=C(C(=O)OCC2CCCO2)C(c2coc3ccccc3c2=O)C2=C(CCCC2=O)N1 (stereo unspecified)
inactive: [1] 0.0728 | [2] 0.022 | [3] 0.00147 | [4] 0.0061

COc1ccc2c(c1)OC1CC1(c1ccccc1OC)C2=O (stereo unspecified)
inactive: [1] 0.0685 | [2] 0.0535 | [3] 0.0294 | [4] 0.0412

COc1ccc(OC)c(CN2CCN(Cc3ccco3)CC2)c1
inactive: [1] 0.136 | [2] 0.00829 | [3] 0.0712 | [4] 0.0546

C=C1C[C@]23C[C@@]1(O)CC[C@H]2[C@@]12C=C[C@H](O)C(C)(C(=O)O1)[C@H]2[C@@H]3C(=O)O
inactive: [1] 0.0797 | [2] -0.049 | [3] 0.109 | [4] 0.00256

CC(C)C[C@H](NC(=O)[C@@H](O)[C@H](N)Cc1ccccc1)C(=O)O
inactive: [5] 0.185 | [6] -0.00499 | [7] 0.106 | [8] 0.0581

CC(C)C[C@H](NC(=O)[C@H](O)[C@H](N)Cc1ccccc1)C(=O)O
inactive: [5] 0.14 | [6] 0.0402 | [7] 0.0931 | [8] 0.0118

CC(C)C[C@H](NC(=O)[C@H](Cc1ccccc1)NC(=O)c1cnccn1)B(O)O
active: 0.103 µM, library screen: screen3, EWS-FLI1 expression: high (no doxycycline) -0.242 | 0.308 µM, library screen: screen3, EWS-FLI1 expression: high (no doxycycline) -2.56 | 0.308 µM, library screen: screen3, EWS-FLI1 expression: low (doxycycline-induced shRNA knockdown) -0.914 | 0.926 µM, library screen: screen3, EWS-FLI1 expression: high (no doxycycline) -3.95 | 0.926 µM, library screen: screen3, EWS-FLI1 expression: low (doxycycline-induced shRNA knockdown) -1.75 | 2.8 µM, library screen: screen3, EWS-FLI1 expression: high (no doxycycline) -4.24 | 2.8 µM, library screen: screen3, EWS-FLI1 expression: low (doxycycline-induced shRNA knockdown) -4.06 | 8.3 µM, library screen: screen3, EWS-FLI1 expression: high (no doxycycline) -4.26 | 8.3 µM, library screen: screen3, EWS-FLI1 expression: low (doxycycline-induced shRNA knockdown) -3.84 | 25 µM, library screen: screen3, EWS-FLI1 expression: high (no doxycycline) -4.26 | 25 µM, library screen: screen3, EWS-FLI1 expression: low (doxycycline-induced shRNA knockdown) -4.16
inactive: 0.103 µM, library screen: screen3, EWS-FLI1 expression: low (doxycycline-induced shRNA knockdown) -0.0845

O=C(Nc1ccccc1Cl)C1c2ccccc2Oc2ccccc21
inactive: [1] 0.0923 | [2] 0.0427 | [3] 0.118 | [4] 0.00942

COC1CCC2(C)C(CCC3C2CCC2(C)C(C(C)CCCC(C)C)CCC32)C1 (stereo unspecified)
inactive: [1] -0.00918 | [2] 0.0236 | [3] 0.0903 | [4] 0.091

CCCCCCCCCC(=O)NC(CN1CCOCC1)C(O)c1ccccc1 (stereo unspecified)
active: [5] -0.53 | [6] -0.533 | [7] -1.39 | [8] -2.57

CCCCOc1ccc(OCCCN2CCOCC2)cc1
inactive: [1] 0.172 | [2] 0.0279 | [3] 0.124 | [4] 0.0578

CCN1CCCC(OC(=O)C(c2ccccc2)c2ccccc2)C1 (stereo unspecified)
inactive: [1] 0.0616 | [2] 0.0736 | [3] 0.223 | [4] -0.0423

Cc1ccc(C(=O)NCCSc2ccccn2)cc1
inactive: [1] 0.109 | [2] 0.00816 | [3] 0.117 | [4] -0.0564

Cn1cnnc1SCC(=O)N1c2ccccc2C(C)(c2ccccc2)CC1(C)C (stereo unspecified)
inactive: [1] 0.078 | [2] 0.058 | [3] 0.127 | [4] 0.198
